The record followed here is PubChem BioAssay AID463173 (ICCB-Longwood Screening Facility, Harvard Medical School, 2010).

About 4,300 (8.3%) of roughly 52,000 compounds were called active. For the sample, actives were picked, then their nearest neighbours and some compounds at random. Unmarked numbers belong to inactive results. Rule as the data show it: active = survival mostly below about 52% (no sharp cut-off); inactive = mostly above about 56%.

The subject of this test is DeltatarO mutant. Nature of the test: growth inhibition of S. aureus wild type versus tarO mutant, primary screen, teichoic acid synthesis inhibitors, RN4220, OD600 (AID 463173). The following applies: OD600, 18 h, stronger effect = lower value, screened at 18.75 µg/mL (by protocol).
In the case of `O=C(Cn1c(=O)nc(-c2ccccc2)c2cc(Cl)ccc21)N1CCN(c2ccc(F)cc2)CC1`, the survival is 99%.

On to `Cc1ccc(Cl)cc1NC(=O)Nc1cccc(OCc2cc(=O)n3ccccc3n2)c1`, for which the survival is 72%.

With `CCCCOC(=O)c1ccc(NC(=O)c2cc(-c3ccccc3)on2)cc1`, the survival is 91%.

With `COc1ccc(Cn2c(CNS(=O)(=O)c3ccc4c(c3)CCCC4)nc3cccnc32)cc1`, the survival was 128%.

Turning to `COc1ccccc1Nc1nn2c(=O)c3ccc(C(=O)N4CCCC(C)C4)cc3nc2s1` (centres undefined), the survival was 61%.

Turning to `CC1=C(C(=O)Nc2ccccc2)C(c2ccc[nH]2)n2ncnc2N1` (centres undefined), the survival is 20% (active).

Consider `Cc1ccc(-n2ncc(C(=O)N3CCN(c4ncccn4)CC3)c2C2CCN(C(=O)OC(C)(C)C)CC2)cc1`, for which the survival was 80%.

As to `CCCC1CC(C)(/C(C)=N\NC(N)=S)OC1=O` (centres undefined), the survival is 98%.

In the case of `CCC(C(=O)NC1CCCC1)N(C(=O)Cn1nnc(-c2ccc(C)cc2)n1)c1ccc2c(c1)OCCO2` (centres undefined), the survival was 90%.

`COc1cc(OC)cc(-c2nc3nc(C)c(CCC(=O)Nc4ccc(Cl)cc4)c(C)n3n2)c1`: the survival is 65%.

For the compound `CCOc1ccccc1NC(=O)C1CCCN(c2ncnc3onc(-c4ccc(F)cc4)c23)C1` (centres undefined), the survival was 85%.

Take `O=C(NCc1ccccc1)c1nc(S(=O)(=O)Cc2ccccc2)ncc1Cl`: the survival was 18% (active).

As for `CCOC(=O)c1ccc(N2C(=O)c3[nH]nc(-c4ccccc4)c3C2c2ccc(CC)cc2)cc1` (centres undefined), the survival is 100%.

`CCOc1ccccc1CNC(=O)C1CCN(C2=NS(=O)(=O)C(c3ccc(C)c(C)c3)=C2C)CC1`: the survival is 84%.

As to `Cc1ccc(C)c(CNC(=O)CN2C(=O)CSc3ccc(S(=O)(=O)N(C)C)cc32)c1`, the survival was 87%.

Turning to `CCCCn1c(=O)c2oc3ccccc3c2n(CC(=O)Nc2cccc(Cl)c2C)c1=O`, the survival was 52%.

On to `CCOC(=O)c1cnc2c(C)cccc2c1Nc1ccc(OC(C)C)cc1`, for which the survival was 2% (active).

Regarding `CCOc1ccc(NC(=O)CCNS(=O)(=O)c2cccc3nonc23)cc1`, the survival is 70%.

With `COc1ccc(Cc2nc3ccc(C(=O)NCCc4ccc(Cl)cc4)cc3o2)cc1`, the survival is 75%.

As for `CCc1ccc(NC(=O)Cn2c(=O)ccc3cc(S(=O)(=O)N4CCCC4)ccc32)cc1`, the survival is 144%.

`Cc1ccc2nc(-c3ccccn3)c(Nc3ccc(F)cc3)n2c1`: the survival was 10% (active).

For the compound `CCN(CC)C(=O)Cn1c(=O)n(CCCCCC(=O)Nc2ccccc2)c(=O)c2sccc21`, the survival is 82%.

Consider `N#CC(C#N)=C1c2ccccc2-c2c1nc1ccccc1[n+]2[O-]`, for which the survival is 78%.

For `O=C(NCCC1=CCCCC1)c1ccc2c(c1)N(Cc1ccc(Cl)cc1)C(=O)c1ccccc1S2=O` (centres undefined), the survival is 63%.
